Results: PubChem BioAssay (EPA / NIEHS)
Inconclusive results are not listed. The source made the active and inactive calls. Rule for the calls, unless noted: active = hit-call score of the fitted dose curve at least 0.9, where 1 is the maximum; inconclusive = response in the unintended direction; inactive = score below 0.9.

Columns and labels:
[1] = molecular target: Bile acid receptor (Homo sapiens) (UniProt Q96RI1); test: ATG_FXR_TRANS: Attagene TRANS-FACTORIAL HepG2 Assay for Farnesoid X Receptor (FXR) (AID 2282979); details: HepG2 Attagene TRANS FXR-GAL4 reporter transcription;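 note: hits raise reporter mRNA above DMSO so AC50 marks FXR activation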
Sequence of Bile acid receptor (Homo sapiens) (Q96RI1 whole entry, looked up, the tested form may be a part): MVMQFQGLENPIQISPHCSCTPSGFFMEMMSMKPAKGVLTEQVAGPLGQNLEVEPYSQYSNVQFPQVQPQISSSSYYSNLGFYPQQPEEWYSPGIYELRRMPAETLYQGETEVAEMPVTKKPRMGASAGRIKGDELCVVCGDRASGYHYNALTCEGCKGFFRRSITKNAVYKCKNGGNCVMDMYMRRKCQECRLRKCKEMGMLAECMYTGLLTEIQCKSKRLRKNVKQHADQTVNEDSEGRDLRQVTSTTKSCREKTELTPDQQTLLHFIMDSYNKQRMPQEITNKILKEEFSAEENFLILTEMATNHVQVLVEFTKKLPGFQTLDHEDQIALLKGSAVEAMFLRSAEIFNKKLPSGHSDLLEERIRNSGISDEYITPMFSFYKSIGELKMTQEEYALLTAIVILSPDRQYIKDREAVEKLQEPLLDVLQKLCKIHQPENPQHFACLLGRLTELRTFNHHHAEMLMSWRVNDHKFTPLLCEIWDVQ
In short: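 Read-out: fluorescent reporter transcripts quantified by capillary electrophoresis after RT-PCR of total RNA. Source cells were HepG2 transiently carrying chimeric NR-GAL4 plus GAL4-UAS reporter units, dosed 24 h. Activity fitted upward relative to DMSO baseline.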

[2] = molecular target: Oxysterols receptor LXR-alpha (Homo sapiens) (UniProt Q13133); test: ATG_LXRa_TRANS: Attagene TRANS-FACTORIAL HepG2 Assay for human Liver X Receptor alpha (LXRa) (AID 2282980); details: HepG2 Attagene TRANS reporter, LXRa transactivation
Sequence of Oxysterols receptor LXR-alpha (Homo sapiens) (Q13133 whole entry, looked up, the tested form may be a part): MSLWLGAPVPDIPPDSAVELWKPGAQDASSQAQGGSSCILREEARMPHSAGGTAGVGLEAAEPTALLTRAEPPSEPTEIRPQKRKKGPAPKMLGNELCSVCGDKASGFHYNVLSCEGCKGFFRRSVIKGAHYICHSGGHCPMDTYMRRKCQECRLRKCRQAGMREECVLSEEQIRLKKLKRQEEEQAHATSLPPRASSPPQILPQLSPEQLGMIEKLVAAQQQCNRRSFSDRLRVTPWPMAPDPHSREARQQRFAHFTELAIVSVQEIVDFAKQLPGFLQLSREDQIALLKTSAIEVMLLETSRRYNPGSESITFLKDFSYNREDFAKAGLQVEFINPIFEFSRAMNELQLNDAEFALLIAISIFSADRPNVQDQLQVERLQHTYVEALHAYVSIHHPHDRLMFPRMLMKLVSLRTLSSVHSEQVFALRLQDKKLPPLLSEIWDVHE
In short: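 Read-out: reporter transcript levels by RT-PCR plus capillary electrophoresis, fluorescence intensity. Transiently transfected HepG2, exogenous NR-GAL4 chimera, GAL4-UAS reporters; 24 h compound exposure. Activity = increase over DMSO negative control.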

[3] = ATG_M_32_TRANS: Attagene TRANS-FACTORIAL HepG2 Assay for M32 Transcription Factor (Internal Marker) (AID 2282984); details: HepG2 Attagene TRANS M32 internal marker reporter;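 note: transcript level of a background control reporter unit measured by RT-PCR and capillary electrophoresis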
In short: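 Human hepatoma HepG2, transient MRTU transfection, 24 h treatment. RNA → RT-PCR → fluorescent primer extension → HpaI digest (2 h, 37 C) → CE. Positive-direction fit vs DMSO.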

[4] = molecular target: Transcriptional activator Myb (Homo sapiens) (UniProt P10242); test: ATG_Myb_CIS: Attagene CIS-FACTORIAL HepG2 Assay for human Myeloblastosis (Myb) Proto-Oncogene Transcription Factor (AID 2282986; active = hit-call score of the fitted dose curve at least 0.9, where 1 is the maximum; inactive = score below 0.9); details: HepG2 Attagene CIS-FACTORIAL Myb reporter transcription; actives raise or lower the signal
Sequence of Transcriptional activator Myb (Homo sapiens) (P10242 whole entry, looked up): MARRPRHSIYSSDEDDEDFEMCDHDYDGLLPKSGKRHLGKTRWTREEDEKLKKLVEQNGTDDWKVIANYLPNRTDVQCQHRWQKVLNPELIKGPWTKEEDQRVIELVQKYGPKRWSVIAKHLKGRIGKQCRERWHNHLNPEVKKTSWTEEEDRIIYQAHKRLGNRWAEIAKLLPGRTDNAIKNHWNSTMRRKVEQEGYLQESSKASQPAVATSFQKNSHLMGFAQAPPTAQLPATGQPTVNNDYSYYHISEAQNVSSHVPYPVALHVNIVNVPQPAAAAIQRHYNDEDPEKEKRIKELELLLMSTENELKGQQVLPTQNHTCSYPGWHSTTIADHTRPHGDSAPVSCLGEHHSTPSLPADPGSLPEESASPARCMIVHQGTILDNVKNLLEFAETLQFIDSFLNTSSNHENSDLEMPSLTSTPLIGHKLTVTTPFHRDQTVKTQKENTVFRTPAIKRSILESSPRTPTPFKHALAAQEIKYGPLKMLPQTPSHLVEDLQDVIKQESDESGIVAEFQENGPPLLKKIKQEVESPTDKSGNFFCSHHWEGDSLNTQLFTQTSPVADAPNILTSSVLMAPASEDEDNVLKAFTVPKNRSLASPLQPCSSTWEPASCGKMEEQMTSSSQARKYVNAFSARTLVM
In short: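 Using HepG2 liver cells bearing transiently transfected cis-promoter reporter constructs, the assay measures induction or loss of reporter mRNA after 24 hours of dosing. Detection used fluorescently labeled RT-PCR products separated by capillary electrophoresis.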

[5] = molecular target: Nuclear respiratory factor 1 (Homo sapiens) (UniProt Q16656); test: ATG_NRF1_CIS: Attagene CIS-FACTORIAL HepG2 Assay for human Nuclear Respiratory Factor 1 (NRF1) Orphan Gene (AID 2282987; active = hit-call score of the fitted dose curve at least 0.9, where 1 is the maximum; inactive = score below 0.9); details: HepG2 NRF1 cis-element reporter, Attagene multiplex; actives raise or lower the signal
Sequence of Nuclear respiratory factor 1 (Homo sapiens) (Q16656 whole entry, looked up): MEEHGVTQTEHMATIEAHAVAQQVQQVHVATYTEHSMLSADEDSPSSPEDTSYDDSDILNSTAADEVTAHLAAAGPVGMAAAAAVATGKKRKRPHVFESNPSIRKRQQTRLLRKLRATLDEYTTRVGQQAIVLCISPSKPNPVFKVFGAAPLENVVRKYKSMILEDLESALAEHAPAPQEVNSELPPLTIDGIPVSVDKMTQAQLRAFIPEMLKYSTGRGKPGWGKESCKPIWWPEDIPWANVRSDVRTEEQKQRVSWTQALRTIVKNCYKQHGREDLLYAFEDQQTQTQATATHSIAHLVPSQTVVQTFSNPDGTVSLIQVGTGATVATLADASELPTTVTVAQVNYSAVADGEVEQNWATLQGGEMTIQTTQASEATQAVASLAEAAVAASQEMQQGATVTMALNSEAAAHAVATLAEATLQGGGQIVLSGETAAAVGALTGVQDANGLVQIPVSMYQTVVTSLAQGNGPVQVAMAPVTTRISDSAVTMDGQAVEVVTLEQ
In short: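 Reporter mRNA induction or loss in HepG2 cells after 24 h dosing; cis-regulated reporter constructs report endogenous transcription-factor activity. Quantified by RT-PCR/capillary electrophoresis fluorescence, DMSO-referenced.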

[6] = ATG_NFI_CIS: Attagene CIS-FACTORIAL HepG2 Assay for human Nuclear Factor I (NFI) (AID 2282989; active = hit-call score of the fitted dose curve at least 0.9, where 1 is the maximum; inactive = score below 0.9); details: HepG2 cis-regulatory reporter, NFI response element transcription; actives raise or lower the signal
In short: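 Reporter transcripts were measured by RT-PCR with fluorescent primer extension and capillary electrophoresis 24 h post-treatment. HepG2 cells carried transiently transfected cis-regulated reporter constructs reporting endogenous factor activity; gain or loss fitted against DMSO baseline.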

[7] = molecular target: Oxysterols receptor LXR-beta (Homo sapiens) (UniProt P55055); test: ATG_LXRb_TRANS: Attagene TRANS-FACTORIAL HepG2 Assay for human Liver X Receptor beta (LXRb) (AID 2282981); details: HepG2 Attagene TRANS GAL4-LXRb reporter, mRNA
Sequence of Oxysterols receptor LXR-beta (Homo sapiens) (P55055 whole entry, looked up, the tested form may be a part): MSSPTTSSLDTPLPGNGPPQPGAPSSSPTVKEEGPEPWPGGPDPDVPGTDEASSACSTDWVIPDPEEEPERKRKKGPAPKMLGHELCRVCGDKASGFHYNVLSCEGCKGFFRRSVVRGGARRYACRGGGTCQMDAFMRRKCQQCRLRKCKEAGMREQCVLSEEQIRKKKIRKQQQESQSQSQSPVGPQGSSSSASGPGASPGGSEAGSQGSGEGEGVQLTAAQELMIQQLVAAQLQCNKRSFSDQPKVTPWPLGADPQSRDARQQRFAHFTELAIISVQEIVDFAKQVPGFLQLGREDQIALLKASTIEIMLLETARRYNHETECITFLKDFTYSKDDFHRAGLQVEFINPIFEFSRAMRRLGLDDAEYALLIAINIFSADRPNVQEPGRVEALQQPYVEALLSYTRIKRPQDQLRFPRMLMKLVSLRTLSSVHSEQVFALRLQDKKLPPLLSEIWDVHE
In short: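 In this TRANS format, exogenous chimeric NR-Gal4 protein activity, not endogenous factors, drives reporter expression in transfected human HepG2 cells. Exposure lasted 24 h; reporter mRNA was read by fluorescent capillary electrophoresis.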

[8] = ATG_M_06_TRANS: Attagene TRANS-FACTORIAL HepG2 Assay for M06 Transcription Factor (Internal Marker) (AID 2282983); details: HepG2 Attagene TRANS M06 internal marker reporter
In short: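 After a 24 h chemical treatment of transfected HepG2, RNA underwent DNase I treatment, reverse transcription and reporter-specific PCR; labelled, HpaI-digested products were sized by capillary electrophoresis. Signal increase relative to DMSO defined activity.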

[9] = molecular target: Hepatocyte nuclear factor 4-alpha (Homo sapiens) (UniProt P41235); test: ATG_HNF4a_TRANS: Attagene TRANS-FACTORIAL HepG2 Assay for human Hepatocyte Nuclear Factor 4 alpha (HNF4a) (AID 2282982); details: HepG2 HNF4a transactivation reporter, mRNA readout
Sequence of Hepatocyte nuclear factor 4-alpha (Homo sapiens) (P41235 whole entry, looked up, the tested form may be a part): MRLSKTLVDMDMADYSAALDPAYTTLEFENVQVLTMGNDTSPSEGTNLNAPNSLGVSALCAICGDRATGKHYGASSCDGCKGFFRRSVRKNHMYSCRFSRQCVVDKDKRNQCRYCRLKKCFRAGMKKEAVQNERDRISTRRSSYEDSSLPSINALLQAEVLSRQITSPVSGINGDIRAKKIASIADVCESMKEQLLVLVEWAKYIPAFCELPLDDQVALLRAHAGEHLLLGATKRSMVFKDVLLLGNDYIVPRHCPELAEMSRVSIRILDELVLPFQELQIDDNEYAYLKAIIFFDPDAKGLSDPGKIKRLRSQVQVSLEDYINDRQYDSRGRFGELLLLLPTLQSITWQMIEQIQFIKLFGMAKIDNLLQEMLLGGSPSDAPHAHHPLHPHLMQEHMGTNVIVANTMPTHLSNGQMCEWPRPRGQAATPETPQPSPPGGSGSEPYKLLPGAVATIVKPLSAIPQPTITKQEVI
In short: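 Cells used were human HepG2, transiently carrying GAL4-UAS reporter units read out against exogenous NR-GAL4 chimeras. Reporter transcript levels after 24 h dosing were quantified by fluorescent RT-PCR and capillary electrophoresis.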

[10] = molecular target: Nuclear receptor subfamily 4 group A member 2 (Homo sapiens) (UniProt P43354); test: ATG_NURR1_TRANS: Attagene TRANS-FACTORIAL HepG2 Assay for human Nuclear Receptor Related Protein 1 (NURR1) (AID 2282985); details: HepG2 Attagene TRANS reporter, mRNA readout
Sequence of Nuclear receptor subfamily 4 group A member 2 (Homo sapiens) (P43354 whole entry, looked up): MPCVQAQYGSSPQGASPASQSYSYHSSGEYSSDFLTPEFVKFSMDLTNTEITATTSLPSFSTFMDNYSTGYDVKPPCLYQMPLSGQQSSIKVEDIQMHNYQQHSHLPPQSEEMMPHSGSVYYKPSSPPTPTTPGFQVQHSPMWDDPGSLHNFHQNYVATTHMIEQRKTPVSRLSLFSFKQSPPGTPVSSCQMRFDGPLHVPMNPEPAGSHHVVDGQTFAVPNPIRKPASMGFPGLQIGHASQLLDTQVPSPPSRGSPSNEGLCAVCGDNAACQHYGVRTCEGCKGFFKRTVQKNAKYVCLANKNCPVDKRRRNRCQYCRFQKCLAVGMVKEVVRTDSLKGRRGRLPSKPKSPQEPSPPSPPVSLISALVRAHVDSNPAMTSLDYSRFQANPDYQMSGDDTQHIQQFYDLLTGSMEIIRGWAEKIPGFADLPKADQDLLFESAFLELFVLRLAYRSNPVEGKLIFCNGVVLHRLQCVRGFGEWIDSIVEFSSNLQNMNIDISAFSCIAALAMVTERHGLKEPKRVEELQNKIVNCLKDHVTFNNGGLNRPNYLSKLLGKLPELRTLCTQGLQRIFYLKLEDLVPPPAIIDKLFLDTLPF
In short: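 After 24 h chemical dosing, total RNA from transiently transfected HepG2 cells was reverse-transcribed and reporter cDNA PCR-amplified, FAM-labelled and analysed by capillary electrophoresis. Activity fitted in positive direction, DMSO as negative control.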

Measured: AC50

CCOC(=O)C(C)(C)Oc1ccc(Cl)cc1
inactive: [1] | [2] | [3] | [4] | [5] | [6]

CC1(C)CC(N=C=O)CC(C)(CN=C=O)C1 (centres undefined)
not listed: [2] | [9] | [10]
inactive: all other assays above

Nc1nc(N)c2nc(CNc3ccc(C(=O)N[C@@H](CCC(=O)O)C(=O)O)cc3)cnc2n1
not listed: [2] | [3]
inactive: all other assays above

Cc1ccccc1Cl
not listed: [3] | [9] | [10]
inactive: all other assays above

CCCCCCCCCCCCCCCC
not listed: [1] | [10]
inactive: all other assays above

COc1cc(/C=C/C(=O)CC(=O)/C=C/c2ccc(O)c(OC)c2)ccc1O
active: [6] 33.4 µM
not listed: [1]
inactive: all other assays above

COc1cc(S(=O)(=O)O)c(C)cc1N=Nc1c(O)ccc2cc(S(=O)(=O)O)ccc12
inactive: [1] | [9] | [8] | [4] | [5] | [6]

CCCCc1ccc2c(n1)[C@@H](c1ccc(OC)cc1C[C@H](C)C(=O)O)[C@H](C(=O)O)[C@H]2c1ccc2c(c1)OCO2
not listed: [8] | [9] | [10]
inactive: all other assays above

COc1cc(-c2nc(NC(=O)c3cc4cc(C)cc(C)c4n3CC(=O)O)sc2CCC2CCCCC2)c(OC)cc1Cl
active: [4] 24.2 µM | [6] 27 µM
not listed: [10]
inactive: all other assays above

CC(CO)OC(C)CO (centres undefined) (tested in a mixture with another compound)
inactive: [1] | [8] | [3] | [4] | [5] | [6]

Cc1cc(=O)[nH]c(=S)[nH]1
inactive: [1] | [9] | [8] | [4] | [5] | [6]

COCCOCCOC
inactive: [1] | [2] | [7] | [4] | [5] | [6]

CCCCCCCCCCCC(=O)OC
not listed: [3] | [10]
inactive: all other assays above

Cc1nc(-c2ccc3c(c2)CCN(CCC2CCC(NC(=O)/C=C/c4ccc(F)cc4)CC2)CC3)no1 (centres undefined)
inactive: [1] | [8] | [4] | [5] | [6]

C[Si]1(C)O[Si](C)(C)O[Si](C)(C)O[Si](C)(C)O1
inactive: [1] | [3] | [10] | [4] | [5] | [6]

Cc1c(C(=O)O)c(O)cc2c1C(=O)c1c(O)c([C@@H]3O[C@H](CO)[C@@H](O)[C@H](O)[C@H]3O)c(O)c(O)c1C2=O
inactive: [1] | [9] | [3] | [4] | [5] | [6]

C=CCOC(=O)c1ccccc1C(=O)OCC=C
active: [2] 25.1 µM
not listed: [3] | [9] | [10]
inactive: all other assays above

CC1(C)NC(=O)NC1=O
not listed: [1] | [10]
inactive: all other assays above

NC(=O)Cn1c(=O)cc(CCN2CCN(c3nccc4sccc34)CC2)c2ccc(F)cc21
inactive: [1] | [2] | [3] | [4] | [5] | [6]

CN1CCN(Cc2cc(-c3ccc4[nH]c(=O)oc4c3)co2)[C@@H](c2ccc(F)cc2)C1
not listed: [7] | [9] | [10]
inactive: all other assays above

CN[C@H]1CC[C@@H](c2ccc(Cl)c(Cl)c2)c2ccc(S(N)(=O)=O)cc21
not listed: [2] | [10]
inactive: all other assays above

COc1cc(C=O)ccc1O
inactive: [1] | [4] | [5] | [6]

NS(=O)(=O)c1cc2c(cc1Cl)NCNS2(=O)=O
not listed: [1]
inactive: all other assays above

Cc1nc(C)nc(N2C[C@@H](C)N(c3ccnc([C@@H](C)O)n3)[C@@H](C)C2)n1
not listed: [2] | [9] | [10]
inactive: all other assays above

CCCCCCOCCO
not listed: [1] | [10]
inactive: all other assays above

Cc1cc(NC(=O)C(=O)O)cc(C)c1Oc1ccc(O)c2c1CCC2
not listed: [2] | [10]
inactive: all other assays above

Nc1ccc(S(=O)(=O)c2ccc(N)cc2)cc1
inactive: all assays above

CCc1c(C(=O)NN2CCCCC2)nn(-c2ccc(Cl)cc2Cl)c1-c1ccc(Br)cc1
inactive: [1] | [3] | [10] | [4] | [6]
active: [5] 7.79 µM

O=C(O)CCCCC(=O)O
not listed: [2] | [8] | [10]
inactive: all other assays above

CCCCCCCC=O
inactive: [7] | [9] | [8] | [4] | [5] | [6]

CCNc1cccc(C)c1
inactive: [2] | [7] | [8] | [4] | [5] | [6]

CC(=O)Oc1ccccc1C(=O)O
inactive: [9] | [8] | [4] | [5] | [6]
active: [2] 71.6 µM | [7] 100 µM

CCCCCCCCCCCCCO
active: [4] 34.3 µM
not listed: [1] | [2] | [10]
inactive: all other assays above

CC(C)c1ccc(C(=O)N=C(N)N)cc1S(C)(=O)=O
inactive: [7] | [8] | [3] | [4] | [5] | [6]

COc1ccc(C)cc1N
not listed: [1] | [3] | [9]
inactive: all other assays above

Oc1ccc2ccccc2c1N=Nc1ccccc1
not listed: [1] | [3] | [10]
inactive: all other assays above

O=[N+]([O-])C(CO)(CO)CO
inactive: [2] | [3] | [4] | [5] | [6]

Nc1ccccc1N
active: [6] 46.1 µM
not listed: [1] | [10]
inactive: all other assays above
